One assay deals with CTSH. Briefly: pooled miR-30 sensor sort-seq; sequence = guide strand. The note with it: shRNA.
Take TTATCTGGAGTTTTATGGCAGG: the sensor-assay potency score (higher = more potent) is -0.729.
As to TACATCCTTGACAAAGCCGATG, the sensor-assay potency score (higher = more potent) is -1.28.
TTGTTGTACAGGATATACTCGA came in with a sensor-assay potency score (higher = more potent) of 0.136.
On the same count and under the same terms, in the case of TTAGACATCCATGACTTGAAGT it was -0.899; in that of TTACGGTGCTTAGACATCCATG, -1.04; in that of TTTTATGGCAGGAAGTACTGGA, 0.401.
Sequence TTTGGTGGCTGAGCAATTCTGA came in with a sensor-assay potency score (higher = more potent) of -0.218.
TTCAGCAAAGCTCATGTCTGAA had a sensor-assay potency score (higher = more potent) of -0.714.
TCTATACATCATGAAGTCCTGA returned a sensor-assay potency score (higher = more potent) of 0.44.
Regarding TTCTCCATACCCAACAGCCAGT, the sensor-assay potency score (higher = more potent) is -1.28.
TTCAGTGCCATTTTAAATGTGT had a sensor-assay potency score (higher = more potent) of 0.219.

A further assay has as its target CUZD1. The assay is described as above. The following applies: shRNA.
Sequence TATCTTGTAATCTTTCTCCACT displayed a sensor-assay potency score (higher = more potent) of -0.514.
Still for that read-out and setting: as for TTTGACTTTGTATTACATCATC, the figure is -1.5; as for TTGTATTACATCATCTTCTGTT, 0.486.
TTCTGATTGTACCACATCCATT had a sensor-assay potency score (higher = more potent) of -1.82.
Sequence TTGATTAGGTCGTAGGTTGGAG returned a sensor-assay potency score (higher = more potent) of 0.0207.
As to TTGAAGTTTAGTTTTATCTTGT, the sensor-assay potency score (higher = more potent) came out at 0.539.
As to TTACACTGCAGATACACAGAGC, the sensor-assay potency score (higher = more potent) was -0.444.
TATATGAAGAAATGTCTCGTTT showed a sensor-assay potency score (higher = more potent) of -0.417.
Take TTTGTATTACATCATCTTCTGT: the sensor-assay potency score (higher = more potent) is -0.716.
Sequence TTTGCTTATAATAACTCTCATC displayed a sensor-assay potency score (higher = more potent) of -0.82.
Sequence TTTAGTTGCAAGTTATTCCCAT registered a sensor-assay potency score (higher = more potent) of 0.389.
Sequence AAATACAGGAACATAGTCGTTT showed a sensor-assay potency score (higher = more potent) of 0.0357.
Further: reference of the scale not given here.
